Source: PubChem
STK33 kin inh: inhibitors of human STK33 kinase | Q9BYT3 | ADP-Glo luminescence, MBP substrate | inhibition, % at 12.5 µM | 27,000 compounds, 0.44% hits | AID 2322; in the data active = inhibition above about 20%; inconclusive = no clear call, values can overlap the other calls
Target sequence (Q9BYT3 whole entry, looked up): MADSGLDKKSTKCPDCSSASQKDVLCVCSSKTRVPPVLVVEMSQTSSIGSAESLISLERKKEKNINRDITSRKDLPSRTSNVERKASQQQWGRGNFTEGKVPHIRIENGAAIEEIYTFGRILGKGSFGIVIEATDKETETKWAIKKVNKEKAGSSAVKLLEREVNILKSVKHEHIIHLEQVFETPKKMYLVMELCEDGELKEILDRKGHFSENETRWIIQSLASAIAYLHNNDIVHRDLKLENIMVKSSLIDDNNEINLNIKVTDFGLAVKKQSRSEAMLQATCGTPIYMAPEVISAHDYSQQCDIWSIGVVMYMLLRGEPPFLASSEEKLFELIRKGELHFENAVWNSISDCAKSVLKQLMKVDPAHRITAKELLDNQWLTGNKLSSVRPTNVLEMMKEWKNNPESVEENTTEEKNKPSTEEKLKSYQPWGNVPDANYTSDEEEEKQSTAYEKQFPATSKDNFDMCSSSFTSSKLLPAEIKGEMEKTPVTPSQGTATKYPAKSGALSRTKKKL
PD-1 reversal: activators reversing PD-1 mediated T-cell inhibition; activation, % (test concentration not listed); primary human CD4 T cells, PD-L1 beads, CellTiter-Glo 96 h; AID 2316; 29,000 tested, under 10 active; call rule not given here;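 also: 0% = median vehicle wells and 100% = positive control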
NOMO-1 viab: STK33 inhibitor candidate reducing NOMO-1 cell viability. 37,000 compounds, 7.5% hits. NOMO-1 AML viability, CellTiter-Glo luminescence, 72 h. inhibition, % (test concentration not listed). AID 2330; in the data active = inhibition above about 80%; inconclusive = no clear call, values can overlap the other calls
The depositor's hits bear a star; ? = inconclusive; . = no result shown. This is one part of a sample in which hits are shown more often than they occur.

SMILES | STK33 kin inh | PD-1 reversal | NOMO-1 viab
C[C@H]1CN([C@@H](C)CO)C(=O)Cc2cc(NC(=O)Nc3cccc4ccccc34)ccc2O[C@@H]1CN(C)Cc1ccc(-c2ccccc2)cc1 | . | -0.2 | 96.0*
C[C@H]1CN([C@@H](C)CO)C(=O)c2cc(NC(=O)Nc3ccc(C(F)(F)F)cc3)ccc2O[C@H]1CN(C)Cc1ccc(C(F)(F)F)cc1 | . | -0.5 | 115.2*
COc1ccc(C(NC(=O)c2cccnc2)c2cc(Cl)c3cccnc3c2O)cc1OC (stereo unspecified) | -2.0 | . | 108.9*
Cc1noc(C)c1NC(=O)Nc1ccc2c(c1)CC(=O)N([C@H](C)CO)C[C@H](C)[C@H](CN(C)Cc1ccc(C(=O)Nc3ccccc3N)cc1)O2 | . | 0.6 | 136.7*
Cc1ccc(N(CC(=O)Nc2ccccc2-c2ccccc2)S(C)(=O)=O)cc1C | -1.6 | . | 49.9
CC(=O)Nc1c(O)nc(SCC(=O)N(c2ccccc2)c2ccccc2)[nH]c1=O | -3.7 | 1.9 | 0.7
COc1ccccc1NC(=O)Cc1c(OC)ccc2cc(Br)ccc12 | -0.1 | . | 34.2
CCOc1ccc(NC(=O)CSc2n[nH]c(-c3ccc(Cl)cc3)n2)cc1 | -4.3 | -3.0 | -3.7
O=S(=O)(NCC(O)Cn1c2ccc(Cl)cc2c2cc(Cl)ccc21)c1ccccc1 (stereo unspecified) | 2.6 | . | 113.0*
COc1ccc(NC(=O)Nc2cccc3c2O[C@H](CN(C)Cc2ccccc2)[C@@H](C)CN([C@@H](C)CO)C3=O)cc1 | . | -2.0 | 63.3
COCCSc1nnc(NC(=O)c2sc3ccccc3c2Cl)s1 | -0.8 | 0.9 | 3.4
CC1=C(C(=O)Nc2ccc(Cl)cc2)C(c2cccc(F)c2)n2nc(CCCO)nc2N1 (stereo unspecified) | -2.5 | . | -15.2
O=C(COc1ccc([N+](=O)[O-])cc1)Nc1ccc2oc(-c3ccc(F)cc3Cl)nc2c1 | 2.9 | 1.9 | 27.7
COc1ccc(OC)c(C(=O)c2coc3ccc(O)cc23)c1 | . | 0.3 | 135.9*
C[C@H]1CN([C@@H](C)CO)C(=O)Cc2cc(NC(=O)Nc3cccc4ccccc34)ccc2O[C@@H]1CN(C)Cc1ccccc1 | 3.7 | 2.3 | 49.6
Cc1cc(Br)cc2c1N(C)C(=O)/C2=C1\SC(=Nc2ccc(F)cc2)NC1=O | . | 0.8 | 9.7
N#C/C(=C\c1ccncc1)c1ccc(NC(N)=O)cc1 | . | -0.1 | 20.5
C[C@H]1CN([C@@H](C)CO)C(=O)c2cc(NC(=O)Nc3ccc(F)cc3)ccc2O[C@H]1CN(C)Cc1ccc(C(F)(F)F)cc1 | -1.0 | -2.9 | 52.1
COc1cc2c3cc1Oc1c(OC)c(OC)cc4c1[C@@H](Cc1ccc(OC(=O)c5ccc([N+](=O)[O-])cc5)c(c1)Oc1ccc(cc1)C[C@@H]3N(C)CC2)N(C)CC4 | 3.9 | -0.9 | 98.2*
C[C@H](CO)N1C[C@H](C)[C@@H](CN(C)Cc2ccc(Oc3ccccc3)cc2)Oc2ccc(NC(=O)Nc3ccc(F)cc3)cc2C1=O | . | 0.1 | 29.2
COc1cccc(C(=O)NC(c2ccc(C)cc2)c2cc(Cl)c3cccnc3c2O)c1 (stereo unspecified) | -2.7 | -14.3 | 120.6*
O=C(Nc1ccccc1)Nc1ccc(Cl)cc1SCc1ccccc1 | 5.8 | -7.4 | ?
CNc1cc(=O)n(-c2ccccc2)c(=O)n1-c1ccccc1 | . | 1.2 | -23.2
C[C@@H]1CN([C@H](C)CO)C(=O)c2cccc(NC(=O)c3ccc(-c4nccs4)cc3)c2O[C@@H]1CN(C)CC1CCCCC1 | . | -0.2 | 1.7
O=C(CCN1C(=O)c2ccccc2C1=O)Oc1c(-c2ccccc2)oc2ccccc2c1=O | 7.0 | -3.2 | 44.1
COC(=O)c1c(NC(=O)COc2ccccc2C(C)C)sc2c1CCCC2 | 1.6 | 0.2 | 11.5
C[C@@H]1CN([C@H](C)CO)C(=O)c2cc(NC(=O)Nc3ccc(F)cc3)ccc2O[C@H]1CN(C)Cc1ccc(Oc2ccccc2)cc1 | 3.1 | -2.5 | 70.9
CC(C)NC(=O)N(C)C[C@H]1Oc2c(NC(=O)Nc3ccc(C(F)(F)F)cc3)cccc2C(=O)N([C@@H](C)CO)C[C@H]1C | . | -4.3 | 120.7*
CC(=O)c1cccc(NC(=S)NCc2cccnc2)c1 | 14.9 | . | 15.2
Cc1ccc(C)c(OCC(=O)Nc2cccc(-c3nnc(-c4ccco4)o3)c2)c1 | 13.4 | 0.3 | 75.7
